Rows were chosen to be rich in hits. Some 2.2% of all compounds tested hit in one or more screens of this group.
HIF act – HIF pathway transcriptional activators, primary screen, cell-based, U2OS HRE-luciferase, luminescence | U2OS HRE-luciferase reporter; normalized: DMSO 0%, desferrioxamine 100% | activation, % at 7.5 µM (by protocol) | 300,000 tested, 0.32% active;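 active means mean activation of at least 10% of the iron chelator positive control signal, with at least half of replicates also reaching 10%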
Hsp70 act – Hsp70 transcriptional activators, primary screen, cell-based, HeLa, Hsp70 promoter luciferase, luminescence, 10 µM; HeLa Hsp70 promoter luciferase reporter; scaled: vehicle 0, proteasome-inhibitor control 100%; activation, % at 10 µM; 200,000 tested, 0.04% active; AID 1203, 2008;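 active means activation above the mean across all tested compounds plus 3 SD, cutoff set per campaign, cut at about 5.5% in these data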;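 further: 100% = MG132 at 30 µM as the positive control and 0% = DMSO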
SMARCA2 act – SMARCA2 (BRM) function activators, primary screen, cell-based, luminescence, high throughput. activation, % at 9.1 µM. AID 652017, 2013. MG213 cells, MMTV-luciferase reporter, dexamethasone, overnight. 370,000 tested, 1% active; in the data active means activation above about 7.8%;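 further: 0% = vehicle wells and 100% = reference activator wells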
GAA850 FXN act – FXN promoter activators, primary screen, cell-based, luciferase luminescence, HEK293 lucGAA850 | HEK293 lucGAA850 FXN promoter luciferase reporter, 24 h; percent of 10 µM SAHA response | activation, % at 6 µM | 360,000 tested, 0.56% active;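 active means activation above the average of all compounds screened plus 3 SD, cutoff fixed separately per campaign, cut at about 7.5% in these data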;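 further: 0% = DMSO wells and 100% = 10 µM SAHA wells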
GalR3 antagonist – GalR3 antagonists in HEK293 cells, primary screen, cell-based, fluorescence readout. HEK293 GalR3-CNG cAMP membrane potential fluorescence; galR3 body fused to GalR1 C-terminus. inhibition, % at 3 µM. 360,000 tested, 0.44% active;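 active means inhibition above the screen-wide average plus 3 SD, cut at about 13% in these data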;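 further: forskolin and galanin both at EC90 stimulate the cells; cAMP rise reported by CNG channel membrane potential dye signal; 0% = forskolin plus galanin with DMSO and 100% = forskolin alone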
Target sequence (O60755 1-299 limits assumed): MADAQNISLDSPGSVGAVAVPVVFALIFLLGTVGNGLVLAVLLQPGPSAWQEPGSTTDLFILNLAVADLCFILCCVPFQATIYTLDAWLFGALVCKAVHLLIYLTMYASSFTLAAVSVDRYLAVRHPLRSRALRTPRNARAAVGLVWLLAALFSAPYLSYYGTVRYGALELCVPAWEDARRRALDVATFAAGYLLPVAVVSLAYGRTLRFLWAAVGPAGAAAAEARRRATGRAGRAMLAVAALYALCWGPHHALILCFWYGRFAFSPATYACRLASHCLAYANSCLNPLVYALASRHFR
Hsp70 act DR – Hsp70 transcriptional activators, dose response, cell-based, HeLa, Hsp70 promoter luciferase, luminescence, triplicate; 70 tested, 10% active; shares compounds with Hsp70 act; HeLa hsp70.1pr-luc reporter; calls only at 99 µM;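 active means over 50% activation at some tested dose; inactive means under 50% activation at every tested dose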
GAA30 counter – GAA30 FXN promoter activators, confirmation, counter-screen for GAA850 frataxin promoter activator project, cell-based, luminescence, HEK293, lucGAA30, triplicate | 1,900 tested, 66% active | HEK293 lucGAA30 FXN promoter luciferase, 24 h; DMSO = 0%, 5 µM ipriflavone = 100% | activation, % at 6 µM | shares compounds with GAA850 FXN act;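 active means mean activation above the mean of solvent-only control wells plus 3 SD, cut at about 22% in these data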;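 further: counterscreen of GAA850 promoter hits where activity marks nonselective or luminescence artifacts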
FXN GAA850 conf – FXN GAA850 promoter activators in reporter cells, confirmation, cell-based, luminescence, HEK293 lucGAA850, triplicate. shares compounds with GAA850 FXN act. AID 588351, 2011. HEK293 lucGAA850 FXN promoter luciferase reporter, 24 h; 100% = activation by SAHA. activation, % at 6 µM. 1,900 tested, 86% active;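 active means mean activation above a set limit taken from the primary screen, cut at about 8% in these data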;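 further: 0% = DMSO wells and 100% = 10 µM SAHA wells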
Starred values were filed as active, the others as inactive.

For O=C(NCC1COc2ccccc2O1)C1CCCN(S(=O)(=O)c2cnc[nH]2)C1 (stereo not given) the results were Hsp70 act 5.8*, SMARCA2 act -2, GAA850 FXN act -2, GalR3 antagonist -1 and Hsp70 act DR inactive.
CCOC(=O)c1sc2nc(C)nc(Nc3ccccc3)c2c1C was read as HIF act 0, Hsp70 act 5.7*, SMARCA2 act 0, GAA850 FXN act 0, GalR3 antagonist -2 and Hsp70 act DR inactive.
Screening O=C(Nc1ccc(N2CCCC2)c(Cl)c1)c1ccc([N+](=O)[O-])o1 returned Hsp70 act 20*, SMARCA2 act 6, GAA850 FXN act 18*, GalR3 antagonist -2, Hsp70 act DR inactive, GAA30 counter 118* and FXN GAA850 conf 70*.
`COc1ccc(-c2[nH]c(-c3ccc(Cl)cc3)nc2SCC(=O)Nc2nccs2)cc1` gave HIF act 0, Hsp70 act 0, SMARCA2 act -4, GAA850 FXN act 19*, GAA30 counter 9 and FXN GAA850 conf 8.9*.
C/C(=N/NC(=O)c1ccco1)c1cccc(NC(=O)c2ccc(C)s2)c1 was read as HIF act -20, Hsp70 act 0, SMARCA2 act 6, GAA850 FXN act 3 and GalR3 antagonist 1.
For CN(C)/C=C1/NC(=S)NC1=O the results were HIF act 0, Hsp70 act 6.1*, SMARCA2 act -2, GAA850 FXN act -2, GalR3 antagonist 1 and Hsp70 act DR inactive.
For O=C(N/N=C/c1cc2cc3c(cc2nc1Cl)OCCO3)c1ccccc1O the results were HIF act 1, Hsp70 act 0, SMARCA2 act -2, GAA850 FXN act 1 and GalR3 antagonist -2.
For O=C(Nc1nc2ncccn2c1-c1ccccc1)c1ccccc1 the results were SMARCA2 act -1.
For NNC(=O)c1cccc(COc2ccc3c(c2)CCC3)c1 the results were HIF act -4, Hsp70 act -1, SMARCA2 act 5, GAA850 FXN act 9.2*, GalR3 antagonist 1, GAA30 counter 125* and FXN GAA850 conf 42*.
COc1cccc(/C=N/NC(=O)c2ccoc2C)c1O was read as HIF act 25*, SMARCA2 act -4, GAA850 FXN act -5 and GalR3 antagonist -8.
For COc1ccc(C(=O)N/N=C/c2ccc(N3CCOCC3)o2)cc1OC the results were HIF act 0, Hsp70 act 0, SMARCA2 act 0, GAA850 FXN act 4 and GalR3 antagonist -4.
For CC(=O)Nc1sc2c(c1-c1nc3ccccc3s1)CCN(C(C)C)C2 the results were Hsp70 act 7.5*, GAA850 FXN act 34*, Hsp70 act DR inactive, GAA30 counter -33 and FXN GAA850 conf 91*.
Screening Oc1ccc(Cl)cc1CNc1cnc2ccccc2c1 returned HIF act 3, SMARCA2 act 0, GAA850 FXN act -1 and GalR3 antagonist -5.
Screening Cc1nn(-c2nnc(NC3CCCCC3)nn2)c(C)c1Br returned HIF act 1, Hsp70 act 0, SMARCA2 act 2, GAA850 FXN act 8.6*, GalR3 antagonist -2, GAA30 counter 124* and FXN GAA850 conf 40*.
`Cc1ccc(NC(=S)NC(NC(=O)c2ccccc2)C(Cl)(Cl)Cl)c(C)c1` (stereo not given) gave HIF act -1, Hsp70 act 7.0*, SMARCA2 act -6, GAA850 FXN act -15, GalR3 antagonist -10 and Hsp70 act DR inactive.
For COc1cccc(CO[C@H]2C=C[C@@H](c3ccccc3)O[C@@H]2CO)c1 the results were SMARCA2 act -3.
COC(=O)c1cc2c(c3c4cc(OC)ccc4n(S(C)(=O)=O)c13)C(=O)N(C)C2 was read as SMARCA2 act -2 and GalR3 antagonist -6.
CCCC(=O)N1CCN(c2ccc(NC(=O)c3ccc([N+](=O)[O-])o3)cc2)CC1 was read as HIF act -3, Hsp70 act 15*, SMARCA2 act -1, GAA850 FXN act 7, GalR3 antagonist -1 and Hsp70 act DR inactive.
Screening Cc1ccc(-c2nc(NC(=O)c3nn(C)cc3[N+](=O)[O-])sc2C)cc1 returned HIF act -4, Hsp70 act 1, SMARCA2 act -11, GAA850 FXN act -7 and GalR3 antagonist -3.
C=CCN1C(=O)[C@@H](CC(=O)NCc2cccs2)[C@]2(C(=O)OCC)CCCCC/C=C/12 was read as SMARCA2 act -3.
Screening COc1ccccc1CCC[C@@H](CCS(=O)(=O)C(C)C)CC1CCCCC1 returned SMARCA2 act -4.
Screening COc1ccccc1N1CCN(C(=O)C2CC2)CC1 returned HIF act 1, SMARCA2 act 1, GAA850 FXN act 3 and GalR3 antagonist 2.
For O=S1(=O)N[C@H](c2ccccc2)COc2cc(Br)ccc21 the results were SMARCA2 act -6 and GalR3 antagonist 1.
For Cc1cc(C(=O)Cn2ncc(Cl)c(Cl)c2=O)c(C)n1CC(F)(F)F the results were HIF act -7, Hsp70 act 16*, SMARCA2 act -12, GAA850 FXN act 14*, GalR3 antagonist 4, Hsp70 act DR inactive, GAA30 counter 21 and FXN GAA850 conf 22*.
`CC1CCN(c2ccc(C(=O)O)cc2NS(=O)(=O)c2ccc(C(C)(C)C)cc2)CC1` gave SMARCA2 act -1.
